# Potency and affinity values are given separately. Active and inactive are the calls of the source.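 The calls were made as follows: active = signal drops and a fitted half-effect dose is at or below ten times that sample's top valid dose; inconclusive = flat fit with a moderate drop, or a poor fit; inactive = the rest.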
# Experiment: LuxS/LuxPQ-dependent luminescence inhibition, V. harveyi – dry powder, set 2, dose response (AID 493072)
# Conditions: Vibrio harveyi JMH597 AI-2 quorum sensing luminescence, 9 h; series mostly up to 16 µM
structure (smiles),measurement,value
CCc1ccc(C(=O)Nc2ccc(Br)cn2)cc1,outcome,inactive
